Assay outcomes as filed in PubChem BioAssay.
Hits are enriched below; roughly 2.4% of the tested compounds scored in any of these assays.
Pol kappa inh = DNA polymerase kappa (human) inhibition; actives 0.53% (n = 400,000); Potency, µM (top dose mostly 107 µM), actives largely listed as inhibitors; AID 588579; purified Pol kappa, fluorescent DNA synthesis assay, 10 min
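Readout: fluorescence, taken kinetically at 0 and 10 min. Conditions: 10 nM Pol kappa, 15 min RT compound preincubation, 50 nM substrate final. Controls: enzyme-free buffer wells.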
TDP1 block = TDP1 (human) enzyme inhibition. Q9NUW8. recombinant TDP1, AlphaScreen DNA substrate cleavage. Potency, µM (highest dose often 130 µM), actives largely listed as inhibitors. actives 0.28% (n = 350,000); also: nearly all actives have a fitted effect of over 40% in size
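AlphaScreen read-out: signal falls as enzyme removes the 3' tyrosine-FITC from a 5'-biotinylated DNA oligo (15 nM, 5 min, RT). Enzyme was E. coli-made recombinant Tdp1 at 1 nM, exposed to compound for 15 min beforehand; beads 10 ug/ml, 10 min.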
FEN1 inh = blocks human flap endonuclease 1 | P39748 | actives 0.35% (n = 390,000) | Potency, µM (series often up to 114 µM), actives largely listed as inhibitors | Recombinant FEN1 flap cleavage, fluorescence, 15 min; also: nearly all actives have a fitted effect of over 65% in size
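Nuclease activity of 10 nM FEN1 was measured after 15 min of room-temperature exposure to titrated compounds, by adding 50 nM flap substrate and reading plates at 0 and 15 min.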
POLB inh = inhibitors of human DNA polymerase beta | AID 485314 | Pol beta primer extension/strand displacement, fluorescence kinetic | P06746 | Potency, µM (highest dose often 114 µM), most hits filed as inhibitors | actives 1.3% (n = 340,000)
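Human Pol beta at 10 nM; strand-displacement substrate 50 nM final. Compound exposure 15 min at room temperature before start, reaction 10 min at room temperature.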
Pol iota inh = blocks human DNA polymerase iota activity. Pol iota fluorescent replication assay, 10 min. AID 588590. actives 1% (n = 390,000). Potency, µM (highest dose often 115 µM), most hits filed as inhibitors. Q9UNA4
Target sequence (Q9UNA4 whole entry, looked up): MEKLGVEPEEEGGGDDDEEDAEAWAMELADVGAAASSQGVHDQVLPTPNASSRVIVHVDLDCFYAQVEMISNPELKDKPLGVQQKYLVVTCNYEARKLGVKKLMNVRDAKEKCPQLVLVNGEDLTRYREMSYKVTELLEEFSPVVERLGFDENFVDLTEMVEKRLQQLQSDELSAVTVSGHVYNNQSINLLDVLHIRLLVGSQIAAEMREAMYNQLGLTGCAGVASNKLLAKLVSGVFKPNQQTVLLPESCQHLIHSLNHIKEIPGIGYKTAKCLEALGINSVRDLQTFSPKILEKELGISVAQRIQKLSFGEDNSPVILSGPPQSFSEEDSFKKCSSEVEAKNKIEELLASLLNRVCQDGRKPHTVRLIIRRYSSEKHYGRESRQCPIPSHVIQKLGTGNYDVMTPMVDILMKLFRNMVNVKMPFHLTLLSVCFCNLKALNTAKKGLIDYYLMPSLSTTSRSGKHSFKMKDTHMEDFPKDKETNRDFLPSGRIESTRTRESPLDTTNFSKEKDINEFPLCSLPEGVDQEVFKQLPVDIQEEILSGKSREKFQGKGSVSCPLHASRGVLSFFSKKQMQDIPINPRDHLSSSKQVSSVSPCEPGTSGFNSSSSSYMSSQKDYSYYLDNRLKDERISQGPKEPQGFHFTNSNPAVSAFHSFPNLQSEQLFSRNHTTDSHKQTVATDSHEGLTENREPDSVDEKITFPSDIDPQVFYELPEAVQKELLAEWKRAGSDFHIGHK
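Pol iota at 10 nM preincubated 15 min with compounds at room temperature; reaction started with fluorescent substrate, 50 nM final. Fluorescence read kinetically at 0 and 10 min; buffer-only wells as negative control.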
Pol eta inh = blocks human DNA polymerase eta activity; Q9Y253; actives 1.2% (n = 390,000); recombinant Pol eta, fluorescent DNA replication assay; AID 588591; Potency, µM (highest dose often 114 µM), actives largely listed as inhibitors
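Pol eta (10 nM) was preincubated with compounds for 15 min at room temperature, after which fluorescent replication substrate (50 nM final) was added to start the reaction. Fluorescence was read kinetically at 0 and 10 min.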
Each line names hits and unclear results; the compound was inactive in the other large screens. Calls follow the shape of the dose curve; as a rule, active = well fitted curve in the direction sought with a large enough effect; inconclusive = small, poorly fitted or top-dose-only effect, or another doubt; inactive = no such curve, though single readings can be large; an effect the other way counts as inactive or inconclusive.

Cc1cc(C(=O)COc2ccccc2C(N)=O)c(C)n1C	none
Cc1ccccc1CSc1nnc(NC(=O)Cc2cccs2)s1	POLB inh 22µM, Pol eta inh inconclusive
COc1ccc(C2C(=O)N(C3CCCCC3)CC(=O)N2CCc2ccc(OC)c(OC)c2)cc1 (stereo unspecified)	none
CCOCCCNC(=O)C1CCN(C(=O)c2cc3sccc3n2C)CC1	none
O=C(Cc1cccs1)Nc1nnc(SCc2ccc(Br)cc2)s1	Pol kappa inh inconclusive, POLB inh 32µM, Pol iota inh inconclusive, Pol eta inh inconclusive
O=C(O)c1ccc2c(=O)n3c(nc2c1)/C(=C/c1ccc(C(F)(F)F)cc1)CC3	FEN1 inh inconclusive, Pol iota inh 79.4µM, Pol eta inh inconclusive (no result: TDP1 block)
CCOc1ccc(CNC(=O)c2sc3nc(C)cc(C)c3c2-n2cccc2)cc1	none
COc1ccc(OC)c(S(=O)(=O)n2cnc3ccccc32)c1	none (no result: TDP1 block)
COc1ccccc1NC(=O)Cn1cncc1-c1ccc([N+](=O)[O-])cc1	Pol iota inh inconclusive
O=C(Cc1cccs1)Nc1nnc(SCc2ccc(C(F)(F)F)cc2)s1	POLB inh inconclusive, Pol eta inh inconclusive
CCn1nc(-c2ccccc2)c(-c2ccccc2)c(C(=O)Nc2ccccc2C(N)=O)c1=O	none
COc1ccc(C)cc1NC(=O)CN1C(=O)CCc2cc(S(=O)(=O)N3CCOCC3)ccc21	none
CCCCCCCCCCCCCCCC(=O)OCC(O)C1OC(=O)C(O)=C1O (stereo unspecified)	Pol kappa inh 14.1µM, TDP1 block inconclusive (no result: FEN1 inh, POLB inh, Pol iota inh, Pol eta inh)
CCCCCCCCOc1ccc(C(=O)O)cc1	Pol iota inh inconclusive (no result: POLB inh)
Cc1ccc(C(=O)Nc2cccc(C(F)(F)F)c2)cc1NC(=O)c1nccn1C	POLB inh 40µM, Pol iota inh inconclusive
CC1=NN(c2ccccc2C)C(=O)C1	Pol iota inh 3.2µM (no result: TDP1 block, POLB inh)
COc1cc(OC)cc(C(=O)OCC(=O)Nc2nnc(-c3ccccc3)o2)c1	none (no result: TDP1 block, POLB inh)
CC1(NC(=O)CC[N+](C)(C)CCO)CS(=O)(=O)CC1S(=O)(=O)[O-] (stereo unspecified)	POLB inh 2µM (no result: Pol kappa inh, FEN1 inh, Pol iota inh, Pol eta inh)
CC(=O)Nc1nonc1-c1nc2ccccc2n1N(C(C)=O)C(C)=O	POLB inh 35.5µM, Pol iota inh inconclusive, Pol eta inh inconclusive
O=C(Nc1ccccc1)Nc1ccc(Nc2ccccc2)cc1	none (no result: TDP1 block, POLB inh)
O=S1(=O)OC(c2ccc(O)cc2)(c2ccc(O)cc2)c2ccccc21	none (no result: FEN1 inh, POLB inh, Pol iota inh, Pol eta inh)
C#CCOCCOCCOCCNc1nc(N2CCN(C(=O)CCCCCCCCCCNC(=O)[C@H](CCCCN)n3cc(C)nn3)CC2)nc(N2CCN(C(=O)CCCCCCCCCCNC(=O)[C@H](CCCN=C(N)N)n3cc(C[C@@H](C)CC)nn3)CC2)n1	Pol kappa inh inconclusive, FEN1 inh 22µM, Pol iota inh inconclusive, Pol eta inh inconclusive (no result: POLB inh)
O=C1CCCC(=NNC(=O)c2cc3ccccc3cc2O)C1	Pol iota inh 79.4µM (no result: POLB inh)
CC1(C)CC2CC(C)(CN2C(=O)COC(=O)c2cc(Cl)cc(Cl)c2N)C1 (stereo unspecified)	none
CN(Cc1ccccc1)c1nc(-c2ccc(F)cc2)cc(C(F)(F)F)n1	TDP1 block 22µM, FEN1 inh inconclusive
COc1ccccc1C(=O)O/N=C(\N)c1ccccn1	none
O=C(CCC1N=C2c3ccccc3N=C(SCC(=O)Nc3cccc(Cl)c3)N2C1=O)NCc1ccco1 (stereo unspecified)	Pol iota inh inconclusive, Pol eta inh inconclusive
Cc1cc(C)cc(NC(=O)c2ccc([N+](=O)[O-])o2)c1	FEN1 inh inconclusive
COc1ccc(CCN2C(=O)C3C4CC(C5C(C(=O)NN)=NOC45)C3C2=O)cc1OC (stereo unspecified)	none
COc1cccc(O)c1O	Pol kappa inh 3.2µM (no result: FEN1 inh, POLB inh, Pol iota inh, Pol eta inh)
Cc1ccc(NC(=O)Cn2cncc2-c2ccc([N+](=O)[O-])cc2)cc1C	POLB inh 35µM, Pol iota inh inconclusive, Pol eta inh inconclusive
CC1(C)C(=O)Nc2ccccc2N1C(=O)COc1ccc(S(=O)(=O)N2CCOCC2)cc1Cl	POLB inh 25µM, Pol iota inh inconclusive, Pol eta inh inconclusive
CCC(=O)N1CCc2cc(Br)cc(S(=O)(=O)N3CCC(C(=O)Nc4ccccc4CC)CC3)c21	none
Cc1ccc2cc3c(N)c4c(C)ccc(C)c4nc3nc2c1	POLB inh 25µM, Pol iota inh inconclusive, Pol eta inh inconclusive
O=C(C[n+]1cccc(Br)c1)c1ccc2ccccc2c1	none (no result: TDP1 block, POLB inh, Pol eta inh)
Cc1cc(/C=C2\C(=N)N3N=C(S(C)(=O)=O)SC3=NC2=O)c(C)n1Cc1ccccc1	POLB inh inconclusive, Pol iota inh inconclusive, Pol eta inh 35.5µM
Cc1cccc(NC(=O)CN2C(=O)N/C(=C/c3ccc(-c4cccc(C(=O)O)c4C)o3)C2=O)c1	POLB inh inconclusive, Pol eta inh 79µM
CNC(=O)C1CCC(Cn2c(=O)c3sccc3n(CC(=O)NCc3ccc(OC)cc3)c2=O)CC1 (stereo unspecified)	none
CC1CC(=O)c2c(cc3c(-c4c(O)cc(O)c5c(O)c6c(cc45)OC(C)CC6=O)c(O)cc(O)c3c2O)O1 (stereo unspecified)	Pol kappa inh inconclusive, FEN1 inh 14µM, POLB inh 18µM, Pol iota inh 1.1µM, Pol eta inh 10µM
O=C(Nc1cccc(C(F)(F)F)c1)c1ccc2nc(-c3ccco3)c(-c3ccco3)nc2c1	Pol kappa inh 45µM, FEN1 inh inconclusive, POLB inh 10µM, Pol iota inh 16µM, Pol eta inh 8.9µM
CCOc1ccc2nc(Cl)c(C3CC(c4ccc(C)cc4)=NN3C(=O)CCCC(=O)O)cc2c1 (stereo unspecified)	POLB inh 22µM, Pol eta inh inconclusive
C/C(=N\Nc1nccnc1Cl)c1ccc(O)c(C)c1	Pol kappa inh inconclusive (no result: TDP1 block)
CCOC(=O)c1cc2nc(OCC)nc(OCC)c2[nH]1	none (no result: TDP1 block, POLB inh)
CC(C)CC1=C/C(=C/c2ccc(-c3ccccc3)o2)C(=O)O1	Pol kappa inh 44.7µM, FEN1 inh inconclusive, POLB inh 15.8µM, Pol iota inh 20µM, Pol eta inh 2.82µM
Cc1ccc(C(C)C)c(OCCCn2c(=O)oc3ccccc32)c1	none
O=C(O)c1cc(S(=O)(=O)Nc2ccc3oc(=O)sc3c2)ccc1O	Pol kappa inh inconclusive, POLB inh 50µM, Pol iota inh inconclusive, Pol eta inh 14µM
CC(CNC(=O)c1csc2c1CCCCC2)c1ccccc1 (stereo unspecified)	none
Cc1ccc(S(=O)(=O)N2CCCCC2)cc1C(=O)Nc1ncn[nH]1	TDP1 block 50µM, POLB inh 25µM (no result: Pol kappa inh, FEN1 inh, Pol iota inh, Pol eta inh)
CCc1cccc(-n2c(=O)c3cccnc3n2CC(=O)NCc2ccccc2Cl)c1	none
OCC1OC(O)C(O)C(O)C1O (stereo unspecified)	none (no result: FEN1 inh, POLB inh, Pol iota inh, Pol eta inh)
Cc1ccc(C)c(CN2C(=O)CSc3ccc(C(=O)NCCc4ccc(Cl)cc4)cc32)c1	none
CCCn1nc(C(=O)Nc2ccc(S(=O)(=O)Nc3ncccn3)cc2)c2ccccc2c1=O	Pol iota inh inconclusive, Pol eta inh 50µM
O=[N+]([O-])c1ccc(S(=O)(=O)Nc2nc(-c3ccccc3)cs2)cc1	POLB inh inconclusive (no result: TDP1 block)
Cc1c(C2(c3cc(C(C)C)c(O)c(Br)c3C)OS(=O)(=O)c3ccccc32)cc(C(C)C)c(O)c1Br	FEN1 inh inconclusive, Pol iota inh inconclusive (no result: TDP1 block, POLB inh, Pol eta inh)
